Compound activity (PubChem)
Pf growth 48h: Primary qHTS for delayed death inhibitors of the malarial parasite plastid, 48 hour incubation. P. falciparum luciferase growth in erythrocytes, 48 h. Potency, µM (titrated, usually from 28.7 µM), inactives show at the highest dose activity change, negative = inhibition, actives largely listed as inhibitors. 310,000 compounds, 5.9% hits. AID 504832, 2011; further: potency means the concentration at half of the fitted maximal effect; on the % scale 0 is the no-effect control and ±100 the full control effect
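Luciferase-expressing P. falciparum in infected erythrocytes (2% hematocrit, 0.1% parasitemia final) in RPMI 1640/0.5% Albumax were exposed to compound for 48 hours at 37 C, 5% CO2; growth read as luminescence.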
Cycloheximide cs: Cycloheximide Counterscreen for Small Molecule Inhibitors of Shiga Toxin; cell reporter, cycloheximide protein synthesis inhibition counterscreen; max response, %; 300,000 compounds, 12% hits; AID 2314, 2010; in the data active means max response mostly above about 13%, no sharp cut-off; inactive means mostly below about 14%; further: read at 38.3 µM for the half of the compounds with a filed dose; 0% is about no effect
NS1 function inh: qHTS Assay for Inhibitors of Influenza NS1 Protein Function. 270,000 compounds, 0.4% hits. Potency, µM (series often up to 46.1 µM), without a hit: top-dose activity, positive = more growth; calls by dose curve; further: potency means the concentration at half of the fitted maximal effect; actives are rising curves; nearly all actives have a fitted effect of over 50% in size
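A cell-based growth assay was used: compounds that relieve NS1-induced slow growth of budding yeast raise OD600. Assay medium was yeast nitrogen base with ammonium sulphate and -URA supplement, pH 6.0, with 2% galactose.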
Shiga toxin inh: A qHTS for Small Molecule Inhibitors of Shiga Toxin. Vero cells, Shiga toxin protein synthesis inhibition reporter. AID 2315, 2010. inhibition, % at 38.7 µM. 290,000 compounds, 9.2% hits; in the data active means inhibition mostly above about 28%, no sharp cut-off; inactive means mostly below about 43%; further: 0% is about no effect
Giardia FBPA inh: qHTS Assay for Inhibitors of Fructose-1,6-bisphosphate Aldolase from Giardia Lamblia | 290,000 compounds, 0.71% hits | A8B2U2 | AID 2451, 2010 | purified Giardia FBPA | Potency, µM (titrated, usually from 59.6 µM), for inactives: at the highest dose activity, negative = inhibition, hits mostly inhibitors; further: potency means the concentration at half of the fitted maximal effect; on the % scale 0 is the no-effect control and ±100 the full control effect; nearly all actives have a fitted effect of over 55% in size
Target sequence (A8B2U2 whole entry, looked up): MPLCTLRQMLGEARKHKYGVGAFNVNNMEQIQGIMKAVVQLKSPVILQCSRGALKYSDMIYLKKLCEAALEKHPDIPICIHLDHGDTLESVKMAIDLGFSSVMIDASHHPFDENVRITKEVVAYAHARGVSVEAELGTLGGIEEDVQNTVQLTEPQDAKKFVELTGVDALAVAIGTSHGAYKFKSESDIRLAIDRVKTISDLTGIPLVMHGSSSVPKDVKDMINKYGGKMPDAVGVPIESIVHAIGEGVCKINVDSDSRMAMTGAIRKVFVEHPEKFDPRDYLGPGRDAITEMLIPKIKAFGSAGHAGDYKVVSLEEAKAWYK
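Giardia FBPA (40 nM reagent) was preincubated 10 min at RT with compound (up to 57.5 uM final), then substrate plus GAPDH/TPI/NAD/arsenate coupling system with diaphorase/resazurin was added; resorufin fluorescence (525/598 nm) was read after 20 min.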
Pf growth 96h: Primary qHTS for delayed death inhibitors of the malarial parasite plastid, 96 hour incubation | P. falciparum luciferase reporter growth, 96 h | Potency, µM (highest dose often 28.7 µM), without a hit: at the top dose activity change, negative = inhibition, hits mostly inhibitors | 320,000 compounds, 6.9% hits | AID 504834, 2011; further: potency means the concentration at half of the fitted maximal effect; on the % scale 0 is the no-effect control and ±100 the full control effect
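Erythrocytes infected with luciferase-expressing P. falciparum were dispensed at 2% hematocrit and 0.05% parasitemia (final), then incubated with compounds 96 hours at 37 C in 5% CO2. Luminescence after detection reagent addition reported growth.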
The depositor's hits bear a star; i = inactive; ? = inconclusive; nt = not tested or not shown; ! = a repeat was not active; [ ] = dose if it differs, or a comment. Shown are actives, neighbours in structure and some others; about 21% of the full set was active somewhere. Unless noted, the call rests on the fitted dose curve; in most records, active means well fitted curve in the direction sought with a large enough effect; inconclusive means small, poorly fitted or top-dose-only effect, or another doubt; inactive means no such curve, though single readings can be large; an effect the other way counts as inactive or inconclusive.

SMILES | Pf growth 48h | Cycloheximide cs | NS1 function inh | Shiga toxin inh | Giardia FBPA inh | Pf growth 96h
Cc1nc(NC(=O)CSc2nnc(C3CC3)n2C)sc1C | 34% | 12 | 9% | 24 | -5% | 35%
CC(=O)N[C@@H](Cc1ccc(O)cc1)C(=O)O | -20% | -4 | nt | -16 | 2% | ?
Cc1cccc(CN2CCC(N3CC(C)OC(C)C3)CC2)c1 (stereo not given) | -7% | -1 | 21% | -2 | ? | 12µM*
Cc1c(OCC(=O)N(C)c2ccccc2)ccc2c3c(c(=O)oc12)CCC3 | ? | 24* | -37% | 74* | -1% | ?
COc1ccc(CC(NC(C)=O)C(=O)NC2CCN(C(=O)c3ccccc3F)CC2)cc1 (stereo not given) | -2% | -1 | -4% | -14 | 16% | 5%
Nc1c2c(nc3ccccc13)N(C1CCCCC1)CC2 | 13µM* | -4 | -22% | -7 | ? | 2%
Nc1ccccc1C(=O)OCC(=O)Nc1ccc(Br)cc1F | 50% | 21* | -18% | 93 | 3% | 39%
Nc1cccc(-n2cccc2)c1 | 34% | -3 | 3% | 3 | -9% | 23%
COc1ccccc1NC(=S)NC1CCCCC1 | 9% | 3 | -16% | 2 | -1% | 9.3µM*
Cc1cc(C(=O)Nn2cnc3ccccc3c2=O)ccc1[N+](=O)[O-] | 12% | 5 | nt | -8 | 11% | 27%
Cc1cc2c(nn1)CCc1nonc1-2 | 4% | -4 | 1% | -9 | 5% | nt
CC(C)CCn1cnc2c(sc3nc4c(cc32)CSC(C)(C)C4)c1=O | 265% | 38* | 9% | 43* | -2% | 211%
Cc1ccccc1-n1ncc2c(SCC(=O)NC3CCCC3)ncnc21 | ? | 32 | 11% | 71* | 25% | ?
O=C(NCc1ccccc1)c1cccc(COc2ccc3c(c2)CCC3)c1 | 278% | 104* | -11% | 120* | 1% | -1%
CN(C)/[N+]([O-])=N/Oc1cc(ON=[N+]([O-])N2CCN(c3ncccn3)CC2)c([N+](=O)[O-])cc1[N+](=O)[O-] | nt | 9 | nt | -3 | -16% | nt
CCOc1ccc(C(=O)CCCC(=O)c2ccc(OCC)cc2)cc1 | 57% | 47* | -9% | nt | -1% | ?
COc1ccc(N2CCN(C(=O)CSc3ncnc4c3cnn4-c3ccccc3C)CC2)cc1 | 12% | -3 | -6% | -10 | -17% | 6.6µM*
S=c1[nH]nc(Cn2cnc3ccccc32)n1-c1ccccc1Cl | -11% | 11 | -2% | -4 | -24% | -2%
COc1ccc2nc(N/C(N)=N/C(=S)Nc3ccc(C)c(C)c3)nc(C)c2c1 | 2% | 3 | ? | -9 | 10% | ?
CCCOc1cccc(/C=N/NC(=O)c2csc(C)c2C)c1 | nt | 14 | 1% | 2 | -4% | ?
CCOc1ccc2nc(N/C(N)=N/C(=S)Nc3ccc(OC)cc3)nc(C)c2c1 | 4.1µM* | -4 | 2% | -3 | 7% | ?
COc1ccccc1NC(=O)NCC1CC1(Cl)Cl (stereo not given) | -11% | -1 | -25% | -1 | 3% | ?
O=C(c1cnccn1)N1CCC2(CC1)CN(c1ccccn1)C2 | nt | nt | nt | nt | 1% | nt
O=C(C1CCCN(c2ncnc3c2nc2n3CCCCC2)C1)N1CCN(c2ccc(Cl)cc2)CC1 (stereo not given) | 12µM* | -2 | -64% | -4 | -2% | -15%
c1ccc(-c2c(-c3ccccc3)n(Cc3ccco3)c3ncnc(NCCCn4ccnc4)c23)cc1 | nt | -4 | -101% | -15 | 2% | 2.1µM*
SMILES | Pf growth 48h | Cycloheximide cs | NS1 function inh | Shiga toxin inh | Giardia FBPA inh | Pf growth 96h
CCOC(=O)c1c(NC(=O)c2c(N)n(CCCOC)c3nc4ccccc4nc23)sc2c1CCCC2 | ? | -2 | 1% | -1 | nt | ?
CCCCn1c(N)c(C(=O)OCC2CCCO2)c2nc3ccccc3nc21 (stereo not given) | 9.3µM* | 5 | -33% | -8 | ? | 18%
NC(=O)c1ccc2c(=O)c(O)c(-c3cc(Cl)c(N)c(Cl)c3)[nH]c2c1 | ? | -2 | ? | 10 | 0% | 27%
O=C(NCc1ccc(F)cc1)c1noc2c1CCCC2 | 22% | 20* | -9% | 50 | 3% | 50%
CC(C)[N+]1(C)[C@@H]2CC[C@@H]1CC(OC(=O)C(CO)c1ccccc1)C2 (stereo not given in full) | -4% | nt | nt | nt | nt | 23%
COc1cccc(C(=O)Nc2nnc(S(=O)(=O)N(C)Cc3ccc(F)cc3)s2)c1 | -20% | -1 | -17% | 13 | -28% | 0%
Clc1cccc(N2CCNCC2)c1 | ? | nt | 11% | nt | 2% | 13µM*!
O=S(=O)(c1ccc2nc(N3CCN(c4ccccc4F)CC3)ccc2c1)N1CCCCC1 | 10% | -2 | 3% | 15 | nt | ?
Cc1cc(Br)cc(Cl)c1OC(=O)c1ccncc1 | 27% | -7 | -47% | -11 | nt | 37%
OCC[C@H]1C[C@@H](O)[C@H](O)[C@@]2(CCc3ccccc3O2)O1 | -21% | nt | nt | nt | nt | 2%
CN(Cc1ccon1)C(=O)c1ccc2nc(Cc3cccc(Cl)c3)oc2c1 | 0% | 22 | -8% | 5 | -3% | 13µM*
CNC[C@H](O)c1ccc(OC(=O)C(C)(C)C)c(OC(=O)C(C)(C)C)c1 | ? | nt | nt | nt | -6%[21.7 µM] | 3.2µM*
Cc1cccc(N2CCN(c3nnnn3-c3ccccc3)CC2C)c1 (stereo not given) | nt | -2 | -88% | -5 | -1% | 5.9µM*
CN(CC(=O)Nc1c(Cl)cccc1Cl)C(=O)Cc1ccc(S(=O)(=O)N2CCOCC2)s1 | 8% | -2 | 0% | -8 | nt | 3%
S=C(N/N=C/c1ccc2ncccc2c1)Nc1ccccc1 | 47% | 35* | nt | 66* | -19% | -15%
COc1ccccc1N1C(=O)N(C(C)=O)C2C1Nc1ccccc1N2C (stereo not given) | 4.7µM* | 1 | ? | 12 | ? | ?
C(=N\NCc1ccccc1)/c1ccc2ncccc2c1 | 337% | 38* | 1% | 79* | -3% | 124%
COc1cccc(OC)c1C(=O)NNC(=O)c1cccc(COc2ccc3c(c2)CCC3)c1 | 2.3µM* | 65* | 7% | 184* | 4% | i
Cc1c(C(=O)O)c(O)cc2c1C(=O)c1c(O)c([C@H]3O[C@H](CO)[C@@H](O)[C@H](O)[C@H]3O)c(O)c(O)c1C2=O | -22% | -6 | nt | -12 | 18µM* | ?
OC(CN1CCC(Cc2ccccc2)CC1)c1ccccc1 (stereo not given) | ? | 5 | 11% | -19 | 1% | ?
CCOC(=O)Cn1c(=O)oc2cc(S(=O)(=O)N3CCc4ccccc43)ccc21 | nt | -3 | -12% | -13 | -3% | 13µM*
Nc1ccc2nn(-c3ccccc3)nc2c1 | 102% | 53* | 9% | 97* | -26% | 4%
